Results on 26 molecules are retold here after PubChem BioAssay (NCATS).

Records with an inconclusive call do not appear. Entries that show only a call come without a potency. A number with no mark means an inactive call. The source made the active and inactive calls. Calls follow the shape of the dose curve; as a rule, active = well fitted inhibition curve with a large enough effect; inconclusive = small, poorly fitted or top-dose-only effect; inactive = flat fitted curve, though single readings scatter.
Also: nearly all actives have a fitted effect of over 60% in size.

The subject of the first assay is NIH3T3. The experiment in a line: Cytotoxic Profiling of Annotated Libraries Using Quantitative High-Throughput Screening (AID 1296008). Also: potency is read from the fitted curve at half-maximal effect. Particulars: Five cell lines viability, CellTiter-Glo ATP luminescence, 48-72 h; max response: stronger effect = lower value. In outline:
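Cytotoxicity was measured as CellTiter-Glo ATP luminescence, read after 10 min at room temperature. Compound treatment of the cells lasted 48 or 72 hr at 37 degrees Celsius in a qHTS format.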
In general terms: Cellular ATP, detected with luciferase, serves as a proxy for viable cell number.
As for `C[C@H](CN1CCCC1)C(=O)c1ccc(C(F)(F)F)cc1`, the max response is -14.5%. As to `CCN1CCCC1CN` (stereo not given), the max response is -1.87%. Take `CO[C@@H]1[C@@H](OC)[C@H](C)[C@@](O)(CC(=O)O)O[C@H]1[C@H](C)[C@H]1O[C@@]2(CC[C@@](C)([C@H]3CC[C@@](C)([C@@H]4O[C@@H]([C@H]5O[C@](C)(O)[C@H](C)C[C@@H]5C)C[C@@H]4OC4C[C@H](OC)[C@@H](OC)[C@H](C)O4)O3)O2)C[C@H](O)[C@H]1C` (stereo not given in full): the Potency was 6.68 µM (active). Turning to `CCCCCOc1ccccc1/C(=C\SC)n1ccnc1`, the max response was -29.1%. Regarding `Cc1ccc(C(=O)C(=O)O)cc1C`, the max response is 2.73%. Take `O=C(Nc1ccc(S(=O)(=O)N2CCOCC2)cc1)c1cc(Cl)ccc1NS(=O)(=O)c1ccc(Cl)s1`: the result was inactive. In the case of `CN1[C@@H]2CC[C@H]1CC(NC(=O)n1c(=O)[nH]c3ccccc31)C2` (stereo not given in full), the max response was 1.08%.

For `CCCCCN(CCCOC)C(=O)C(CCC(=O)O)NC(=O)c1ccc(Cl)c(Cl)c1` (stereo not given), the max response was -3.2%. Consider `Cc1oc(-c2ccccc2)nc1CCC(=O)c1ccc(CC2SC(=O)NC2=O)cc1` (stereo not given), for which the max response was -0.446%. As for `Nc1ccc2c(c1)CN1C(=O)c3ccccc3C1=N2`, the Potency is 7.31 µM (active). Consider `Cc1cnc(NS(=O)(=O)c2ccc(N)cc2)nc1`, for which the max response is 2.98%. Same read-out and setting: to `O=C(O)Cc1ccccc1Oc1ccc(Cl)cc1Cl` belongs -11.6%. In the case of `COc1ccc2c(c1)c(CC(=O)OC/C=C(\C)CC/C=C(\C)CCC=C(C)C)c(C)n2C(=O)c1ccc(Cl)cc1`, the max response was 4.12%. On the same count and under the same terms, to `COCCOCC(OC)OC` belongs 1.4%; to `COCCc1ccc(OCC2CO2)cc1` (stereo not given), -4.27%.

The test system of the next assay is HACAT. The experiment in a line: qHTS assay to identify novel small-molecules to repurpose for Merkel cell carcinoma treatment (AID 1296009). To be noted: MCC and control cell lines, CellTiter-Glo viability, 72 h; at 44.8 µM (top of the series) unless noted. In outline: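 After compound transfer in DMSO, plates were kept 72 hr at 37 degree celsius. Luminescent ATP signal from CellTiter-Glo served as viability measure, normalized against DMSO and no-cell controls.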
Turning to `CCC1=C[C@@H]2CN(C1)Cc1c([nH]c3ccccc13)[C@@](C(=O)OC)(c1cc3c(cc1OC)N(C)[C@H]1[C@@](O)(C(=O)OC)[C@H](OC(C)=O)[C@]4(CC)C=CCN5CC[C@]31[C@@H]54)C2`, the result was inactive. Still for that read-out and setting: with `OC1(c2ccc(Cl)cc2)CCNCC1` the entry was “inactive”.

In the case of `CCCCN(CCN(CCCC)C(=O)N1CCOCC1)C(=O)N1CCOCC1`, the outcome was inactive. The same measure, in the same setting: with `O=C(CCCl)NCc1ccccc1` the entry was “inactive”; with `CCN(CC)CC(=O)Nc1c(C)cccc1C(=O)OC`, “inactive”; with `CCCCCCOC(=O)NC(=N)c1ccc(NCc2nc3cc(C(=O)N(CCC(=O)OCC)c4ccccn4)ccc3n2C)cc1`, “inactive”. On the same count and under the same terms, to `CC1(C)OC(=O)Nc2ccc(Br)cc21` belongs “inactive”; to `O=C(C1CCCCC1)N1CC(=O)N2CCCc3ccccc3C2C1` (stereo not given), “inactive”; to `CC(Oc1c(Cl)cccc1Cl)C1=NCCN1` (stereo not given), “inactive”.

Turning to `CCN(CC)CC(=O)OCC(=O)[C@@]1(O)CC[C@H]2[C@@H]3CCC4=CC(=O)CC[C@]4(C)[C@H]3[C@@H](O)C[C@@]21C`, the molecule was called inactive. Still for that read-out and setting: to `Cc1oc(-c2ccccc2)nc1CCC(=O)c1ccc(CC2SC(=O)NC2=O)cc1` (stereo not given) belongs “inactive”; to `CCC(=O)O[C@]1(C(=O)COC)[C@@H](C)C[C@H]2[C@@H]3CCC4=CC(=O)C=C[C@]4(C)C3(F)[C@@H](O)C[C@@]21C` (stereo not given in full), “inactive”; to `Cc1cnc(NS(=O)(=O)c2ccc(N)cc2)nc1`, “inactive”. Same read-out and setting: with `COc1ccc2c(c1)c(CC(=O)OC/C=C(\C)CC/C=C(\C)CCC=C(C)C)c(C)n2C(=O)c1ccc(Cl)cc1` the entry was “inactive”; with `COCCOCC(OC)OC`, “inactive”.
